Measurements as given in the supplement of paper PMC3334620.
Over roughly 33,000 sequences, “E-score (-0.5 to 0.5)” has its median near -0.016; the highest 2% begin near 0.3. The entries come from a sample that favours the highest values as a whole.

What follows are sequences tested against T1, Yer184c (UniProt P39961) (assay: PBM E-score (8-mer binding enrichment) (E-score (-0.5 to 0.5)); higher = stronger / more preferred TF binding). Details: protein concentration: 100 nM; construct: GST-full length.
T1 sequence: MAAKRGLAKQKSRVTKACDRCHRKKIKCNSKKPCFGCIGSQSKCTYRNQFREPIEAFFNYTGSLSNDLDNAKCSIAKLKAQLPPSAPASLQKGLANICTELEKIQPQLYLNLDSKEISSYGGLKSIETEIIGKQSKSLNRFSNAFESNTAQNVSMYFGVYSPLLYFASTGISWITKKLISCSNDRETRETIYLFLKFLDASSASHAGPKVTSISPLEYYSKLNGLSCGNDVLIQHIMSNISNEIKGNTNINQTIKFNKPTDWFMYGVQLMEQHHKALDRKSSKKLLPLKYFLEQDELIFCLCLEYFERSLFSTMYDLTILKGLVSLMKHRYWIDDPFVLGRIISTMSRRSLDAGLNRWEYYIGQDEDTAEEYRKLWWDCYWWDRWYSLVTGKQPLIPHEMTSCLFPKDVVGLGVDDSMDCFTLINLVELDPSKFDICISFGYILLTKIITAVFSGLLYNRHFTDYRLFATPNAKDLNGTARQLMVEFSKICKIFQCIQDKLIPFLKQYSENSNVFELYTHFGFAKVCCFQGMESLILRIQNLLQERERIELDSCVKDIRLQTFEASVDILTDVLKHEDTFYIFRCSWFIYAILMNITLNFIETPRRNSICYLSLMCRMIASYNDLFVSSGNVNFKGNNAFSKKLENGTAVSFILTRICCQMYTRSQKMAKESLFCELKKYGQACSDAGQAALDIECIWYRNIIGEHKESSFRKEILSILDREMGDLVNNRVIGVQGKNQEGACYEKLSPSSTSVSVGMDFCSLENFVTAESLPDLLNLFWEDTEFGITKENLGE
Protocol: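 Universal 'all 10-mer' protein binding microarrays (Agilent AMADID 015681) probed with GST-tagged S. cerevisiae TFs (full-length or DBD) made by in vitro transcription/translation (PURExpress), about 100-200 nM. Bound TF was detected with fluorescent anti-GST. Each ungapped 8-mer (which stands for itself and its reverse complement) is scored by the PBM enrichment score (E-score), a modified Wilcoxon-Mann-Whitney statistic from -0.5 to +0.5, computed with the Universal PBM Analysis Suite. Scale: above 0.35 generally sequence-specific binding.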

Sequence	PBM E-score
ACCGGAAT	0.233
ACGGCAGC	0.161
ACCTAATG	-0.284
CACTTTCC	0.021
AGGAACAC	0.161
CACTCCGG	0.306
GCGGCTAA	0.186
CCGGGTTC	0.356
AGAAAACC	0.0683
CTCGGAGA	0.252
CAGATCGA	-0.0498
CGGCTAGA	0.306
ATTCGGCC	0.292
CGAATTTC	0.276
AAGTCCCC	-0.18
AAGAAATG	0.227
ACGTTGCT	-0.0994
CGCCGAAA	0.293
GGCCGACC	0.028
CTTCCAAA	0.0435
CACGGAAA	0.345
CAAGCCTC	-0.237
ATGCATTA	0.0989
TACCAAAA	0.0716
AAATACCT	-0.105

Sequence	PBM E-score
AGGAAATC	0.0763
ATATCGGA	0.277
CTGCCGGA	0.349
ATCGGCAT	0.267
GATATATA	0.349
ATAATTAT	0.386
AAGCCGAC	0.13
TAGCAGAA	0.0545
ACTATATA	0.19
ACCGGCAA	0.222
AATCCGGA	0.401
CGGATCCA	0.263
CTTATAAA	0.174
GAGCCAAA	-0.115
AGTCGGAA	0.245
ATGGCCCG	-0.0155
CACGGAGC	0.14
CAATGCCG	0.22
CCGGTAAC	0.259
AGCCGAAA	0.364
AAATATCG	0.194
CTCCGAAC	0.323
GGGGTACA	-0.111
ACGGCACC	-0.0473
AGGCCTAA	0.0613

Sequence	PBM E-score
CCGCCGGA	0.316
ATGCCGGA	0.36
GTTGTACA	0.277
ATTCCGCA	0.139
AGGGCCCG	0.0448
TACGAAGA	0.05
AATTTTAC	0.176
AGAGGCGC	-0.119
TACAATAA	0.14
CACTAGTC	-0.184
CTGCCGCA	-0.117
ACGAAAGC	0.0461
AGGCAAGA	-0.112
AAAGCCGG	0.351
GCCTGTGA	-0.282
CCTTGCCA	-0.0398
CGGCCGAG	0.372
ATCCGGGG	0.262
TACGGCAA	0.158
CCAACGTA	-0.105
ATATTTAC	0.202
AAGCGCCA	-0.208
AAGCGCTC	0.0112
AAACGCCA	0.089
AGTTACCA	0.0704

Sequence	PBM E-score
GCTGCGAA	0.0893
CCTCAGCC	-0.233
TGCGGAAA	0.184
CTGTGGGC	-0.192
CTCCGAGA	0.247
AATGGCCA	-0.256
ATTTCTTC	0.315
GAGCCGAA	0.372
GGACGCCA	-0.224
AAGCCGCA	0.161
CAGGGGAA	-0.196
TACCTCAA	-0.122
CTCCAAGC	-0.181
ACTAGTGA	-0.172
GGACCCAC	-0.182
ACGGCTGC	0.0869
ACGGATCG	0.0937
AGCGCCCG	0.113
ACCCGGCC	0.255
ATGCCCCG	-0.139
CTCGGATA	0.305
AATACCGT	0.188
CGCTTTAC	-0.137
ATCAAGTG	-0.132
CTGGATTC	0.00297

Sequence	PBM E-score
AAAGAGCG	0.00323
AGCAGTGC	-0.185
AGGCTCAA	-0.157
CTCGCCGA	0.193
CGGAAATC	0.315
GAGCCCGC	-0.212
AATGGTAC	-0.00404
AATAAATG	0.174
ACGGATCC	0.288
AGTGTGCA	-0.0513
ATTCCGCG	0.242
AGATCCGG	0.263
ATCCGACG	0.155
ATTCTGCC	0.201
ATTCGGCA	0.318
AGCGCCGG	0.351
TCAGATCA	-0.00186
TATCCGCA	0.293
ATGACGGA	0.198
CCCTCATA	-0.288
ACAGTTAT	-0.0291
ATTGGTAG	-0.0488
ATTGTTCG	0.346
CCGGACCG	0.353
ACGGGATC	0.0948

Sequence	PBM E-score
CGTCGGAA	0.24
AATGTTAT	0.184
AGTCTCAG	-0.104
GCTTCCTA	0.0691
ATTCGCCG	0.334
ATTTGATG	0.115
CGGCTTCA	0.345
CCGAACGG	0.325
ACAGTAAG	-0.0845
AGTAACTA	0.173
AAGCCGGA	0.411
CTTCGGAA	0.394
AATTTTAT	0.379
TCTATGCA	0.0433
ATTATCCC	0.0672
AAACCCGG	0.337
CCCGACTC	-0.0899
AGCCAAGG	-0.16
AAATAAAG	0.045
CCGGACGA	0.323
TGCCGGCA	0.431
TAATCGGA	0.248
ATCCGGTA	0.206
CGGAACAC	0.356
ATCCGGAC	0.322

Sequence	PBM E-score
AGGAGATA	-0.134
TAATTATA	0.322
AATTTTCG	0.092
TACGGGAA	0.142
GTCCGTTA	0.207
CCGTCAAA	0.0576
CTCTTCAA	-0.129
GCTGGAAA	0.133
AGCCGGTA	0.306
AGTAGGTC	-0.225
ACTTTTTG	0.154
ACTAGCGG	-0.0521
CGCGTTGA	-0.00366
ATCCGCAT	0.111
CAGAGGGG	-0.286
AACCGGCC	0.318
ATTCCGAA	0.388
GCTCTTCC	0.0925
CATCCGGA	0.375
ATAGTGCA	0.104
AATGCCGT	0.304
AAGTTCCT	0.0951
CTCCGCAG	-0.136
ACGGAACC	0.329
ACGACCGG	0.0371

Sequence	PBM E-score
TGTTTTAA	0.327
CCGCCGTC	-0.00239
CACTGTCC	0.0762
AACTGCAA	0.0848
CGATCTGC	0.0352
CTATGATA	0.162
CGGATCAG	0.224
AATATCAT	0.142
GTATACAA	0.125
GTATCCGA	0.304
GCGGCAAA	0.107
CAATCTGC	-0.14
ATGGCCCC	-0.162
GTTGGAGA	0.0278
CCTAGTTA	0.0429
GTTCCGTA	0.276
CCCATGAC	-0.117
ACCGGACG	0.305
ACCCCGGG	0.263
TCATCGCA	-0.0385
ATTCGCCA	0.0246
TAAATTCA	-0.0563
CGGCTCAG	0.337
GATTGCCA	-0.0755
AATGTTCT	0.0086

Sequence	PBM E-score
GTCGGGAA	0.0333
AGCGGAAA	0.27
CTGCGCAA	-0.0246
GCGAGAAA	-0.0014
ATCCGTAA	0.149
CAGGGCTC	-0.226
AGCTACCA	-0.173
AACGTAAG	-0.122
CCGTTCCA	0.0249
ATGGAAAA	0.158
GCCGCGGA	0.386
CGAGCTCG	0.308
AAGGCCCG	-0.093
ATAATTAC	0.265
CACCGAAC	0.143
ACAGTAGT	-0.0892
ATATATCC	0.318
GCAGTACA	-0.0532
GCCGCTCA	-0.0363
